The record followed here is PubChem BioAssay (NCI).

Several values for one entry are separate records, joined by “and”; a condition that tells them apart may be missing. Equal entries are not always repeated. About 83,000 compounds went through this panel and 20% of them were active in at least one assay; those are over-represented in the sample as a whole.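 Compound tested at a single concentration for 48 hours in 96-well plates; a percent growth value below 10 was scored as active.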 Values without a mark were called inactive. Activity calls are given as the source filed them.

The test concerns MDA-MB-468 breast. Nature of the test: NCI-60 one-dose screen, 48 h (100 = growth as untreated, 0 = no growth, -100 = all killed). To be noted: 10 µM unless noted.
Take `CC1=C2[C@@H](CC1)[C@]1(C)O[C@@](C3CC3)(C[C@H]1OC(=O)CO)[C@H]2OC(=O)/C=C/c1ccccc1`: the growth was 83%.
On to `O=C1c2cccc3cccc(c23)C(=O)N1N1C(=O)c2cccc3c(NC4CCCCC4)ccc(c23)C1=O`, for which the growth was 100%.
Consider `COc1ccc(OC)c(Nc2nc3nonc3nc2Nc2cc(OC)ccc2OC)c1`, for which the growth was 63.1%.
Under `Brc1ccc(Nc2nc(Nc3cnc4ccccc4c3)c3[nH]cnc3n2)cc1` stands 65.5%; under `COc1ccc(C(=O)/C=C/c2cn(Cc3ccc(Cl)cc3)c3ccccc23)cc1`, -28.2% (active); under `O=C(NNc1nccc(Nc2ccc(S(=O)(=O)Nc3ccncc3)cc2)n1)c1ccccc1`, 116%.
Take `CNCCCC12CCC(c3ccccc31)c1ccccc12`: the growth is 29.4%.
Consider `C=C1C(=O)O[C@H]2[C@H]1CC/C(COC(=O)/C=C\C(=O)NCc1ccc(Cn3c(=O)sn(CCCl)c3=O)cc1)=C\CC[C@@]1(C)O[C@@H]21`, for which the growth was 43%.
Turning to `CCCCCN(CCCCC)CC(O)c1cc2c(c3ccccc13)CCCC2` (stereo not given), the growth was 72.1% and 81.2%.
Consider `O=C(Nc1cccc(Cn2c(=O)[nH]c3ccc(Oc4ncccn4)cc3c2=O)c1)c1cccc(F)c1`, for which the growth was 49.8%.
Under `C=CCCCCCCCCC(=O)[O][Sn]([CH2]CCC)([CH2]CCC)[CH2]CCC` stands -85.6% (active); under `COc1nc(OC)nc(-c2cc(-c3cc(OC)c(OC)c(OC)c3)no2)n1`, 104%; under `CC(C)(C)c1cc(C(=O)N2CCC(C(=O)NCCN)CC2)cc(C(C)(C)C)c1`, 82.4%.
With `CCCCCC/C=C\CCCCCCCCCc1cc(O)cc(OC)c1O`, the growth was -54.1% (active).
Consider `CCOC(=O)c1c(NC(=O)c2ccccc2)sc2c(O)c(CN(CC)CC)ccc12`, for which the growth is -2.82% (active).
`C=CC(=O)Nc1cccc(-c2nc(SC)nc(Nc3ccccc3OC)c2C#N)c1`: the growth was 18.2%.
Under `CCN1C(=O)N(CC)C2C1N=C(SCc1ccc(Cl)cc1)N2/N=C/C=C/c1ccccc1OC` (stereo not given) stands 40.5%.
Consider `COc1cccc(CNc2nnc(C)c(C)n2)c1O`, for which the growth was 91.7%.
Under `O=C(O)c1cn(C2CC2)c2cc(N3CCN(C(=O)C[n+]4cccc5ccccc54)CC3)c(F)cc2c1=O` stands 71.4%.
Consider `O=c1[nH]c2ccccc2cc1-c1nc2ccncc2[nH]1`, for which the growth is 75%.
Under `CC[N+]1(CC)CC[N+]2(CCCC(C)CC2)CC1` (stereo not given) stands 108%.
Turning to `Clc1ccc2sc(-c3ccccc3)nc2c1`, the growth is 68.9%.
Turning to `CCOC(=O)c1cn2ncnc(Oc3ccc(NC(=O)NCCN(C)C)c(Cl)c3)c2c1C`, the growth was 67.4%.
Under `COc1cnc2c(c1)C(=O)c1c-2n(CCCN2CCC(O)CC2)c(=O)c2cc(F)ccc12` stands -57.2% (active); under `C=C(C)[C@@H]1CC[C@]2(C(=O)NCCNCCNCCN)CC[C@]3(C)[C@H](CC[C@@H]4[C@@]5(C)CC[C@H](O)C(C)(C)[C@@H]5CC[C@]43C)[C@@H]12`, -48.6% [100 µM] (active); under `O=C(CCCCCCNC(=O)C(O)(O)C(F)(F)F)Nc1nc2ccccc2s1`, -12.8% (active).
In the case of `c1ccc2[nH]c(-c3cc(-c4ccc5c(c4)OCO5)n[nH]3)nc2c1`, the growth is 51.2%.
On to `O=c1n(C2OC(CO)C(O)C2O)ccc2nccn12` (stereo not given), for which the growth is 122%.
Under `N#C/C(=C\c1ccc(-c2ccc(Cl)cc2Cl)o1)c1ccc(F)cc1` stands 96.3%; under `C=CC(=O)Nc1cccc(-c2nc(SC)nc(Nc3cccc(OC)c3)c2C#N)c1`, 69.7%; under `COc1cc2cc(Oc3ccc(NC(=O)Nc4cc(C(F)(F)F)cc(C(F)(F)F)c4)cc3)c(C)nc2cc1OCCN(C)C`, 100%.
Take `O=C(O)c1cn(C2CC2)c2cc(N3CCN(C(=O)/C=C/c4ccc(Cl)cc4)CC3)c(F)cc2c1=O`: the growth is 75.5%.
`Cc1ccc2c(n1)C(=O)C(Cl)=C(Nc1cccc(C(C)C)c1)C2=O`: the growth was -9.52% (active).
As for `COc1ccc(-c2cnc3c(-c4cccc5cnccc45)cnn3c2)cc1`, the growth was 47.9%.
Under `CN1CCN(Cc2ccc(NC(=O)c3cncc(C#Cc4cnc(N)c5ccc(C#N)cc45)c3)cc2C(F)(F)F)CC1` stands -58.4% (active); under `CCCc1cc(CCC)n2nc(N)nc2n1`, 95.8%; under `CCOC(=O)c1c2c(n3ccc(NC(=O)CCN4CCOCC4)cc13)C(=O)c1ncccc1C2=O`, 49.7%.
Take `O=c1c2cc(F)ccc2sc2c(NCCO)nc3ccccc3c12`: the growth was 80.3%.
On to `CC(C)c1ccc(Nc2ccc3c(OCCCN4CCN(C)CC4)cccc3n2)cc1`, for which the growth is 66%.
In the case of `CC(=O)[C@H]1CC[C@]2(C)[C@@H]1CC[C@@H]1[C@@]3(C)CC(CCC#N)(CCC#N)C(=O)C(C)(C)[C@@H]3CC[C@]12C`, the growth was 99.7%.
